# Data reported in PubChem BioAssay (Tox21).
# Inconclusive results are not listed. A number with no mark means an inactive call. The source made the active and inactive calls. Calls come from the whole dose curve; as a rule, active = well fitted activation curve with a large enough effect in the repeat runs; inconclusive = weak or mixed curves; inactive = flat fitted curve, though single readings scatter.
# Assay: A CellTox Green Cytotoxicity Assay to monitor cytotoxicity in HepG2 cells - 16 hour (AID 1224876); note: nearly all actives have a fitted effect of over 45% in size
# Details: CellTox Green fluorescence; series mostly up to 76.8 µM
# Text: National Center for Advancing Translational Sciences [NCATS]
# NIH Chemical Genomics Center [NCGC]
# U.S. Environmental Protection Agency [EPA]
# National Institutes of Environmental Health Sciences [NIEHS]
# National Toxicology Program [NTP]
# Cell-based models are critical for drug discovery. Determining the natural cytotoxic effects resulting from test compounds is an essential research activity. A CellTox Green Cytotoxicity Assay to monitor cytotoxicity in real time of continues cell culture during 40 hours of the compound treatment was used to screen Tox21 10K library compounds in HepG2 cells. CellTox Green Cytotoxicity Assay is a nonlytic, homogeneous, biofluorescent method to measure cytotoxicity in cell culture after experimental manipulation. The assay system uses a proprietary asymmetric cyanine dye that is excluded from viable cells but preferentially stains the dead cell's DNA. […] Viable cells produce no appreciable increases in fluorescence. Therefore, the fluorescence signal produced by the binding interaction with dead cell DNA is proportional to cytotoxicity.
# The mixture of HepG2 cell suspension and reagents were dispensed at 600cells/6 ul/well in 1536-well tissue culture treated black solid bottom plates using a Multidrop dispenser. After the assay plates were incubated at a 37 C/5% CO2 incubator for 5 hours, 23 nL of compounds dissolved in DMSO, positive and negative controls was transferred to the assay plate by a pintool work station. The plates were incubated at 37 C for 40 hours. The fluorescence intensity were measured at 0h, 8h, 16h, 24h, 32h and 40h time points using ViewLux plate reader during compound treatment.
# % is set by controls: 0 for no effect and ±100 for the full control effect.
Structure (SMILES),outcome,cytotoxicity increase
COc1ccc(Br)c(C)c1,inactive,–
CCCOC(OCCC)OCCC,inactive,–
CC(=O)OC(C)OC(=O)C(C)c1ccc(-c2ccccc2)c(F)c1 (stereo not given),inactive,–
Brc1ccc(-c2ccccc2)cc1,inactive,–
COCCOCCOCCOCCO,inactive,–
O=S(=O)(O)CCN1CCN(CCO)CC1,inactive,–
C[C@H](N)[C@H](O)c1cccc(O)c1,inactive,–
CCCCCCCC/C=C\CCCCCCCC(=O)OCCCC,–,-7.79% [at 15.8 µM]
N#Cc1ccc(C(=O)O)cc1,inactive,–
CCCCOCCOC(=O)COc1nc(Cl)c(Cl)cc1Cl,inactive,–
NS(=O)(=O)c1cc2c(cc1Cl)CN(C1CCCCC1)C2=O,inactive,–
Cc1ccsc1/C=C/C1=NCCCN1C,inactive,–
C[C@H](CCC(=O)O)[C@H]1CC[C@H]2[C@@H]3C(=O)C[C@@H]4CC(=O)CC[C@]4(C)[C@H]3CC(=O)[C@]12C,inactive,–
COP(=O)(OC)OC(c1ccc(Cl)cc1)P(=O)(OC)OC (stereo not given),inactive,–
COC(=O)CCc1ccc(OCC(O)CNC(C)C)cc1 (stereo not given),inactive,–
CCCCCOC(=O)CCC,inactive,–
O=C(CCN1CCN(CCO)CC1)N1c2ccccc2Sc2ccc(C(F)(F)F)cc21,inactive,–
Cc1cc(C(C)(C)C)c(O)c(C)c1CC1=NCCN1,inactive,–
CCO[Si](CCCS)(OCC)OCC,inactive,–
CC(C)(C)NC(N)=O,inactive,–

Structure (SMILES),outcome,cytotoxicity increase
C=C(C)C1CCC(C)(O)CC1 (stereo not given),inactive,–
CNS(=O)(=O)CCc1ccc2[nH]cc(C3CCN(C)CC3)c2c1,inactive,–
CCCCCCCCCC(C)=O,inactive,–
CCOC(=O)[C@H](CCc1ccccc1)N[C@@H](C)C(=O)N1C(=O)N(C)C[C@H]1C(=O)O,inactive,–
CC1=CCC(C(C)C)=CC1,inactive,–
CN(C)C(=O)CNC(=O)Cc1ccccc1,inactive,–
C=CCCCCCCCCCCCC,inactive,–
CCCCNc1ccc(C(=O)OCCN(C)C)cc1,inactive,–
Cc1c(I)c(=O)n(-c2ccccc2)n1C,inactive,–
NCCS,inactive,–
C[Si](C)=O,–,-6.23% [at 6.97 µM]
Cc1ccc(S(=O)(=O)O)c(C)c1,inactive,–
COc1cc2c(cc1OC)[C@@H]1CC(=O)[C@@H](CC(C)C)CN1CC2,inactive,–
COc1ccc2c(c1)C(=O)N(CCc1ccc(S(=O)(=O)NC(=O)NC3CCCCC3)cc1)C(=O)C2(C)C,inactive,–
COc1ccc(C2CNC(=O)C2)cc1OC1CCCC1 (stereo not given),inactive,–
O=C(O)c1ccc(Cl)cc1Cl,inactive,–
O=C1c2cccc3c2[C@H](CCC3)CN1[C@@H]1CN2CCC1CC2,inactive,–
COCCc1ccc(OCC2CO2)cc1 (stereo not given),inactive,–
CCOC(=O)c1ccc(OC(=O)CCCCCN=C(N)N)cc1,inactive,–
Cc1nc2n(c(=O)c1CCN1CCC(c3noc4cc(F)ccc34)CC1)CCC[C@H]2O,–,-0.968% [at 15.8 µM]
